From PubChem BioAssay (EPA / NIEHS)
Calls of active or inactive are those of the source. How the source made its calls: active means hit-call score of the fitted dose curve at least 0.9, where 1 is the maximum; inactive means score below 0.9.

test: APR_HepG2_CellCycleArrest_24hr: Apredica 24-hour HepG2 Assay for Cell Cycle Arrest (AID 2282905); conditions: imaging, actives raise or lower the signal;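 further: cell cycle arrest scored as ratio of 2N to 4N nuclear DNA content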
Method: APR_HepG2_24hr is a cell-based, multiplexed-readout assay that uses HepG2, a human liver cell line, with measurements taken at 24 hours after chemical dosing in a 384-well plate.APR_HepG2_CellCycleArrest_24hr is one of 10 assay component(s) measured or calculated from the APR_HepG2_24hr assay. It is designed to make measurements of cell phenotype, a form of morphology reporter, as detected with fluorescence intensity signals by HCS Fluorescent Imaging technology.Data from the assay component APR_HepG2_CellCycleArrest_24hr was analyzed into 1 assay endpoint. This assay endpoint, APR_HepG2_CellCycleArrest_24hr, was analyzed with bidirectional fitting relative to DMSO as the negative control and baseline of activity. Using a type of morphology reporter, measures of all nuclear dna for gain or loss-of-signal activity can be used to understand the signaling at the pathway-level as they relate to the gene . Furthermore, this assay endpoint can be referred to as a primary readout, because this assay has produced multiple assay endpoints where this one serves a signaling function. To generalize the intended target to other relatable targets, this assay endpoint is annotated to the cell cycle intended target family, where the subfamily is arrest.
Cells were treated with dimethyl sulfoxide (DMSO) as a solvent control at a final concentration of 0.5% v/v or with compounds in DMSO with a resulting final DMSO concentration of 0.5% v/v. Compound treatment was done at concentrations of 0.39, 0.78, 1.56, 3.12, 6.24, 12.5, 25, 50, 100, and 200 uM in duplicate on each plate. Cells were treated with compounds for 1, 24, or 72 hr. Carbonyl […] m-chloro-phenylhydrazone (CCCP) and taxol were used as positive controls for mitochondrial function and cytoskeletal stability, respectively; DMSO served as the negative control for this experiment. Cells were fixed by the direct addition of 50 uL formaldehyde in Hank's Balanced Salt Solution (HBSS) to a final concentration of 3.7%. After incubation in the fixation medium for 30 min at room temperature (293-298 K), cells were rinsed twice with HBSS and treated with cell permeabilization buffer (16 uL of 0.5% Triton X-100) for 10 min at room temperature (293-298 K) before labeling. For mitochondrial membrane potential and mitochondrial measurements, pre-fixed cells were incubated with 50 uL of MitoTracker Red CMXRos (Invitrogen) at a concentration of 250 nM for 30 min before fixation. In the remaining cases, post-fixed cells were labeled by incubation with a multiplexed mixture of primary antibodies in HBSS for 60 min at room temperature (293-298 K) to detect immunoreactivity of c-Jun (1:500), phospho-histone H3 (1:100), phospho-histone H2A.x (1:200), p53 (1:400), alpha-tubulin (1:200) and Hoechst 33342 (2 ug/mL). Cells were labeled for multiplexed imaging on two separate plates: a) Hoechst 33342, MitoTracker Red, phospho-histone H3, and alpha-tubulin, and b) Hoechst 33342, phospho-histone H2A.x, and c-Jun. A final rinse with HBSS (50 uL) was performed before analysis. The primary and secondary antibodies for the proteins were phospho-histone H3 (rabbit anti-phospho-histone H3 and FITC-donkey anti-rabbit IgG), phospho-histone H2A.x (mouse anti-phospho-histone H2A.x and FITC-donkey anti-mouse IgG), c-Jun (rabbit anti-phospho-c-Jun and Cy3-donkey anti-rabbit IgG), p53 (sheep anti-p53 and Cy5-donkey anti-sheep IgG), alpha-tubulin (mouse anti-alpha-tubulin and Cy5-donkey anti-mouse IgG). These antibodies are available as the CellCiphr HepG2 assay kit (Millipore).Digital images of each well were captured using a Cellomics ArrayScan VTI (Thermo Scientific Cellomics) (0.8 NA objective, 0.63x optical coupler, and XF-93 filter set) at 20x magnification. The images were acquired using the autofocus feature of the ArrayScan instrument, which entails the following steps. First, the camera focuses on channel 1 (Hoechst 33342), where nuclei are identified. Second, a Z offset of 1 um is used for capturing mitochondria (MitoTracker Red). […]

SMILES	AC50	outcome
COP(=O)(OC)C(O)C(Cl)(Cl)Cl (stereo not given)	164 µM (active)	
CCCCN(CC)c1c([N+](=O)[O-])cc(C(F)(F)F)cc1[N+](=O)[O-]	99.3 µM (active)	
COc1cc(OC)nc(Sc2cccc(Cl)c2C(=O)O)n1		inactive
CC[C@H](C)[C@H]1O[C@]2(C=C[C@@H]1C)C[C@@H]1C[C@@H](C/C=C(\C)[C@@H](O[C@H]3C[C@H](OC)[C@@H](O[C@H]4C[C@H](OC)[C@@H](NC)[C@H](C)O4)[C@H](C)O3)[C@@H](C)/C=C/C=C3\CO[C@@H]4[C@H](O)C(C)=C[C@@H](C(=O)O1)[C@]34O)O2		inactive
COc1cccc(C(=O)NN(C(=O)c2cc(C)cc(C)c2)C(C)(C)C)c1C		inactive
CCNc1nc(Cl)nc(NC(C)(C)C#N)n1		inactive
C[N+]1(C)CCCCC1		inactive
Nc1nc(N)nc(NC2CC2)n1		inactive
CC(C1CC1)C(O)(Cn1cncn1)c1ccc(Cl)cc1 (stereo not given)		inactive
CCOP(=O)(NC(C)C)Oc1ccc(SC)c(C)c1 (stereo not given)		inactive
CNc1cnn(-c2cccc(C(F)(F)F)c2)c(=O)c1Cl		inactive
CSC1=N[C@@](C)(c2ccccc2)C(=O)N1Nc1ccccc1		inactive
CNC(=O)ON=C(SC)C(=O)N(C)C		inactive
CCOP(=S)(Oc1cnc(C(C)(C)C)nc1)OC(C)C (stereo not given)	152 µM (active)	
O=c1ccc(=O)[nH][nH]1		inactive
CCCCOC(=O)c1ccccc1C(=O)O		inactive
C#CC(C)(C)NC(=O)c1cc(Cl)cc(Cl)c1		inactive
N#CSCSC#N		inactive
CCCOCC(=Nc1ccc(Cl)cc1C(F)(F)F)n1ccnc1		inactive
CCOP(=O)(SC(C)CC)N1CCSC1=O (stereo not given)		inactive

SMILES	AC50	outcome
COP(=O)(NC(C)=O)SC (stereo not given)		inactive
Cc1cc(C2CC2)nc(Nc2ccccc2)n1		inactive
Cc1nn(-c2cc(NS(C)(=O)=O)c(Cl)cc2Cl)c(=O)n1C(F)F		inactive
Cc1ccn2nc(S(=O)(=O)Nc3c(F)cccc3F)nc2n1		inactive
COP(=O)(OC)SCn1c(=O)oc2cc(Cl)cnc21		inactive
CCOC(=O)CC(SP(=O)(OC)OC)C(=O)OCC (stereo not given)		inactive
CCOP(=S)(OCC)Oc1cc(C)nc(C(C)C)n1		inactive
CCC(CC)Nc1c([N+](=O)[O-])cc(C)c(C)c1[N+](=O)[O-]		inactive
CCCCSP(=O)(SCCCC)SCCCC		inactive
CC1(C(=O)Nc2ccc(O)c(Cl)c2Cl)CCCCC1		inactive
CC1=NNC(=O)N(/N=C/c2cccnc2)C1		inactive
COP(=O)(OC)OC(Br)C(Cl)(Cl)Br (stereo not given)		inactive
CCCCOC(=O)[C@@H](C)Oc1ccc(Oc2ccc(C#N)cc2F)cc1	96.9 µM (active)	
O=C(O)c1cc(Oc2ccc(C(F)(F)F)cc2Cl)ccc1[N+](=O)[O-]		inactive
CC(=NC#N)N(C)Cc1ccc(Cl)nc1		inactive
FC(F)C(F)(F)OCC(Cn1cncn1)c1ccc(Cl)cc1Cl (stereo not given)		inactive
CC(C)N(C(=O)SCC(Cl)=C(Cl)Cl)C(C)C		inactive
C#CCC1=C(C)C(OC(=O)C2C(C=C(C)C)C2(C)C)CC1=O (stereo not given)	151 µM (active)	
CC(Oc1cccc(Cl)c1)C(=O)O (stereo not given)		inactive
CCCSP(=O)(OCC)Oc1ccc(Br)cc1Cl (stereo not given)		inactive
